# Screening data as filed in PubChem.
# In the library only some 7.7% were active in any assay of this set; here they are far more common.
# TbPYK inhibitor = blocks Trypanosoma brucei pyruvate kinase | Q57TT1 | TbPYK enzyme, Kinase-Glo Plus ATP luminescence, 45 min | Potency, µM (highest dose often 76.8 µM), hits mostly inhibitors | 0.12% of 410,000 active; also: nearly all actives have a fitted effect of over 50% in size
#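 In this concentration-response screen, enzyme-free wells defined baseline while DMSO plates tracked drift. Each reaction combined TbPYK, substrate, compound and 130 uM ADP for 45 min at room temperature. Kinase-Glo Plus luminescence gave the signal.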
# FBPA Giardia inh = blocks Giardia fructose-bisphosphate aldolase activity; AID 2451; purified Giardia FBPA; Potency, µM (series often up to 59.6 µM), actives largely listed as inhibitors; 0.71% of 290,000 active; also: nearly all actives have a fitted effect of over 55% in size
# Target sequence (A8B2U2 whole entry, looked up): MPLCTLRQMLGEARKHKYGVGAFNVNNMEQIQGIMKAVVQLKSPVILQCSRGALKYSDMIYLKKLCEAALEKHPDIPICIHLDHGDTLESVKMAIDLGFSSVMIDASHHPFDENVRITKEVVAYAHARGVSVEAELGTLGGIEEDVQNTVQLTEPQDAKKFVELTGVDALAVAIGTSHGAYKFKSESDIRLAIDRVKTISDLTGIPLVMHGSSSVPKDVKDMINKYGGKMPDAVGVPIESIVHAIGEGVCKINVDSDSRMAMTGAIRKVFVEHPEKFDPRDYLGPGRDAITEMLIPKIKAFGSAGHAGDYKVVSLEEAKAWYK
#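 Giardia FBPA (40 nM reagent) was preincubated 10 min at RT with compound (up to 57.5 uM final), then substrate plus GAPDH/TPI/NAD/arsenate coupling system with diaphorase/resazurin was added; resorufin fluorescence (525/598 nm) was read after 20 min.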
# HCMV inh = blocks human cytomegalovirus replication; HFF cells, HCMV-luciferase reporter, 72 h; active compounds read low; activity change, negative = inhibition, % at 57.5 µM; 4.5% of 410,000 active; AID 1259415; in the data active = activity change below about -60%; inconclusive = no clear call, values can overlap the other calls; inactive = above about -39%
#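 Two compound doses tested in HFFs infected with HCMV-luciferase, MOI 1 PFU/cell, 72 h at 37C. Lysate luminescence read with OneGlo; data normalized against buffer-only and 10uM Salinomycin inhibitor controls.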
# FMDV inh = antivirals against foot and mouth disease virus | FMDV antiviral cell-based qHTS | Potency, µM (top dose mostly 57.9 µM), hits mostly inhibitors | 1.2% of 410,000 active | AID 1159524; calls by dose curve; tested in HEK293T cells; also: read-out not given here; nearly all actives have a fitted effect of over 45% in size
# Sm TGR inh = inhibitors of Schistosoma mansoni thioredoxin glutathione reductase | purified TGR, DTNB reduction, TNB absorbance 405 nm | Potency, µM (titrated, usually from 114 µM), actives largely listed as inhibitors | 3% of 360,000 active | AID 485364; also: nearly all actives have a fitted effect of over 60% in size
#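 First, TGR (20 nM dispensed) and NADPH were mixed with compound. Second, a 15 min room-temperature incubation followed. Third, further NADPH and then DTNB were added to start the reaction. Finally, TNB absorbance was monitored kinetically.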
# RE007 growth inh = less growth of the S. pombe RE007 Vpr strain. S. pombe RE007 Vpr strain, BacTiter-Glo ATP luminescence, 24 h. AID 651644. Potency, µM (top dose mostly 92.2 µM), usual class: inhibitors. 0.21% of 360,000 active; active = well fitted falling curve with a large enough effect; inconclusive = small, poorly fitted or top-dose-only effect; inactive = no such curve, though single readings can be large or run the other way; also: nearly all actives have a fitted effect of over 50% in size
#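 Fission yeast RE007 carrying one integrated HIV-1 vpr copy, seeded at OD 0.01 in PMG+AL medium with 23 nL pinned compound. Grown 24 h at 30 degrees; viability read by BacTiter-Glo luminescence after 5 min.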
# Numbers stand for hits; - = inactive; ? = inconclusive; . = not tested or not shown; ! = not active in a repeat; [ ] = another dose, or the depositor's remark. Unless noted, calls follow the shape of the dose curve; as a rule, active = well fitted curve in the direction sought with a large enough effect; inconclusive = small, poorly fitted or top-dose-only effect, or another doubt; inactive = no such curve, though single readings can be large; an effect the other way counts as inactive or inconclusive.
SMILES,TbPYK inhibitor,FBPA Giardia inh,HCMV inh,FMDV inh,Sm TGR inh,RE007 growth inh
Cc1ccc(CN2CCSc3ccc(C(=O)N4CCN(c5ccc(Cl)cc5)CC4)cc32)cc1,-,.,?,-,-,.
Cn1c(=O)c2cc(C(=O)N3CCN(c4ccc(Cl)cc4)CC3)sc2c2ccccc21,-,.,-,-,-,.
COc1ccccc1N=Nc1[nH]c2ccc(C)cc2c1O,?,-,-,-,-,-
O=C(CSc1nc2ccsc2c(=O)n1Cc1ccccc1Cl)NCc1ccc(Cl)cc1,-,.,-,-,-,.
CCOC(=O)CCN(c1ccccc1)S(=O)(=O)c1ccc2[nH]c(=O)ccc2c1,-,.,-,-,-,.
CCOc1ccc(/C(O)=C2/C(=O)C(=O)N(c3nc(C)c(C)s3)C2c2ccco2)cc1 (stereo unspecified),-,-,-90.0,-,?,-
CC(C)OC(=O)[C@H]1O[C@H](CCCCOCc2ccccc2)[C@@H](C)[C@H]2O[C@H]21,.,-,.,.,.,.
Cc1ccc2c(c1)-c1onc(C(=O)N(C)c3ccc(F)cc3)c1CO2,-,.,-,-,-,.
O=C(CCl)N=c1sccn1Cc1ccccc1Cl,-,-,-91,?,-,-
CC(C)NC(=O)CSc1c2c(nc3ccccc13)CCCC2,-,-,-72,-,-,-
CC1(OC(=O)CCc2ccccc2)C(=O)C=C2C=C3CCCN3C=C2C1=O (stereo unspecified),-,?,-,-,35µM,-
COc1ccc(C[C@@H]2CN3C(=NC[C@@H]3C)N2C[C@H](C)NC(=O)CCC2CCCCC2)cc1,-,-,-,-,25µM,-
COc1ccccc1-c1ccnc(-n2ncc(C(=O)N(C)CCc3ccccn3)c2C)n1,.,.,.,-,.,.
C=CCN1[C@@H](C)[C@H](c2ccccc2)Oc2cccc(NCCc3ccccc3)c2S1(=O)=O,.,.,-,.,.,.
Cc1ccc(Cl)cc1NC(=O)COCc1cc(-c2ccco2)on1,-[15.4 µM],.,-,-,-,.
O=C(Cc1ccccc1F)N1CCC(c2nc3c(nnn3Cc3cccc(Cl)c3)c(=O)[nH]2)CC1,-,.,-62,-,-,.
COC(=O)c1ccccc1NC(=O)CNC(=O)c1ccco1,-,-,-72,-,-,-
CCN1C(=O)/C(=C\c2ccc([N+](=O)[O-])s2)C(=O)NC1=S,.,11µM,.,.,2.8µM,.
Nc1nc(=O)n(C2CC(O)C(CO)O2)cc1Cl (stereo unspecified),-,.,-,-,.,-
CCC1CN(Cc2c(C)nc3sccn23)Cc2cc(OC)ccc2O1 (stereo unspecified),.,.,.,-,.,.
Cc1ccc(C)c(N2CCN(C(=O)c3cc(C)nc4c3c(C)nn4-c3ccccc3)CC2)c1,-,.,-,-,-,.
CC(C)c1ccc(NC(=O)CCC(=O)NCc2ccco2)cc1,-,-,-,-,-,-
CCOc1ccc(-c2nc3ccc(-c4nc5ccc(N6CCN(C)CC6)cc5[nH]4)cc3[nH]2)cc1,.,-,.,.,.,.
COc1ccc(C[C@H]2CN3C(=NC[C@@H]3Cc3ccc(O)cc3)N2C[C@H](C)NC(=O)c2ccc(C)c(Br)c2)cc1,-,-,.,-,40µM,-
CCC(=O)N1CCc2cc(Br)cc(S(=O)(=O)CCC(=O)Nc3ccc(Cl)cc3)c21,-,.,-,-,-,.
SMILES,TbPYK inhibitor,FBPA Giardia inh,HCMV inh,FMDV inh,Sm TGR inh,RE007 growth inh
O=C(NCCc1cccs1)c1ccc(CS(=O)Cc2ccc(Cl)cc2)o1 (stereo unspecified),-,.,-,-,45µM,-
CCC1CN(C(=O)NCc2ccc(C)cc2)c2cc(C)ccc2O1 (stereo unspecified),-,-,-75.4!,-,-,-
O=C(CCC1N=C2c3ccccc3N=C(SCc3ccccc3F)N2C1=O)NC1CCCCC1 (stereo unspecified),-,.,-,-,-,.
O=[N+]([O-])c1cnc(Sc2ccncn2)c([N+](=O)[O-])c1,?,.,-,?,.,?
Cc1ccc(O)c(CNCCNCc2cc(C)ccc2O)c1,-,.,-67,-,-,-
O=C1NC(=Nc2ccccc2)S/C1=C\c1ccccc1,-,-,-86,-,-,-
CCCn1c(SCC(=O)Nc2cccc(S(=O)(=O)NC3=NCCCCC3)c2)nc2ccccc2c1=O,-,-,-,31.6µM,-,-
CC(=O)c1cccc(NC(=S)NC(=O)c2cccc(Cl)c2)c1,-,?,-,-,39.8µM,-
CCc1cc(=O)oc2cc3occ(-c4ccc(OC)c(F)c4)c3cc12,-,-,-68,?,-,-
COc1ccc(NC(=O)CC2Sc3ncnn3C2=O)cc1 (stereo unspecified),-,?,-,-,0.63µM,?
Cc1cc(C)n2nc(SCC(=O)Nc3ccccc3)nc2n1,-,-,-63!,-,-,-
CCC1=Nc2cc(C(=O)NCc3ccco3)ccc2Sc2ccc(C)cc21,-,-,-75,-,-,-
O=S(=O)(c1ccc(Cl)cc1)c1nc(-c2ccco2)oc1N1CCOCC1,-,-,-,-,-,-
Cc1ccc([N+](=O)[O-])cc1S(=O)(=O)N1CCn2cccc2C1c1ccccc1F (stereo unspecified),-,.,-,-,-,.
Nc1ccccc1C=C1Cc2ccccc2C1=O,-,.,-,-,.,-
O=C(Nc1ccc(S(=O)(=O)N2CCCCCC2)cc1)c1[nH]ncc1[N+](=O)[O-],.,.,-87,.,-,.
COc1ccc(C)cc1NS(=O)(=O)c1ccc2c3c(cccc13)C(=O)N2,-,.,-,?,-,.
COC(=O)[C@@H](O)CC[C@@H](C)Cc1c(OC)c(OC)c(C)c(OC)c1OC,.,-,.,.,.,.
CC(OC(=O)C1CCN(S(=O)(=O)c2ccc(C(C)(C)C)cc2)CC1)C(=O)N1CCOCC1 (stereo unspecified),-,.,-,-,-,-
COC(=O)C1=C(c2ccc(-c3ccccc3)c(F)c2)C[C@@H]2CC[C@H]1N2C(=O)N1CCC(O)CC1,-,.,?,?,-,-
CCOC(=O)[C@@H](C)N(Cc1ccc(OC)cc1)S(=O)(=O)N(Cc1ccccc1)[C@H](C(=O)OC)C(C)C,-,.,-79,-,-,-
O=C(NCc1ccco1)c1ccccc1-c1ccccc1,-,-,-80,-,?,-
S=c1[nH]c(-c2ccc(Cl)cc2)cs1,?,-,-62,-,-,-
Cc1cccc(N2CCN(C(=O)c3ccc4nc(-c5ccco5)c(-c5ccco5)nc4c3)CC2C)c1 (stereo unspecified),-,-,-,25.1µM,?,-
Cc1nc2ccccn2c1C(=O)CSc1ccccc1Cl,-,-,-66,25µM,-,-
O=C(Nc1cccc([N+](=O)[O-])c1)c1ccc2ccccc2c1O,-,-,-80.1,-,-,-
COc1cc(CNC(=O)c2ccc3c(c2)c(C)c(C)n3Cc2cccc(C)c2)cc(OC)c1OC,-,.,-86.7,-,-,.
CC(=O)/C(C#N)=C1\NC(=O)C(Cc2ccccc2C)S1 (stereo unspecified),-,-,-83,-,-,-
COc1ccc(NC(=O)CSc2c3c(nc4ccccc24)CCCC3)c(OC)c1,-,-,-,35µM,-,-
Cc1noc(C)c1-c1ccc(C(=O)Nc2cccc(C(F)(F)F)c2)c2occc12,-,.,-,-,.,-[18.4 µM]
